The values that follow come from the supplement of paper PMC7156485.

Holding throughout (conditions): concentration: 10 µM; 24 h
Assay [1] deals with HCC1569. Description: cell number relative to DMSO (% of DMSO); higher = more cells (less growth inhibition / toxicity). The essentials:
(§1)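 In 384-well plates holding 800 HCC1569 or TDF cells per well in RPMI with 10% FBS, compounds were tested at 10 µM for 24 h at 37 °C in triplicate. Fixation used 3.7% formaldehyde. Staining used a rabbit anti-H1.0 antibody with an AlexaFluor 647 secondary, plus DAPI. Each value, H1.0 nuclear intensity or cell number, is a median of replicates shown as percent of the plate control, and HCC1569 values were smoothed for positional effects.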

For assay [2], the system named is TDF. Described as above. The essentials: as §1
Assay [3] concerns TDF. Put plainly: H1.0 immunofluorescence intensity relative to DMSO (% of DMSO); higher = stronger H1.0 induction, active = 120 or more. In short, it runs like this: as §1
Assay [4] concerns HCC1569. Put plainly: H1.0 immunofluorescence intensity relative to DMSO (% of DMSO); higher = stronger H1.0 induction, active = 140 or more. The essentials:
as §1
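Wherever H1.0 immunofluorescence intensity relative to DMSO is given: TDF is a line of transformed human dermal fibroblasts of mesenchymal origin.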
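Wherever cell number relative to DMSO is given: TDF denotes transformed human dermal fibroblasts of mesenchymal origin.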

Consider `COC(=O)C(N)CCCN=C(N)N[N+](=O)[O-].Cl` [NG-Nitro-L-arginine methyl ester hydrochloride], for which the cell number was 103 in the assay with HCC1569 [1] and 109 in the assay on TDF [2]. Moreover, the H1.0 immunofluorescence intensity in the assay on TDF [3] is 89.9 (inactive); in the assay with HCC1569 [4], 92.5 (inactive).
For `CC(=O)OC1CC2CCC3C(CCC4(C)C3CC([N+]3(C)CCCCC3)C4OC(C)=O)C2(C)CC1[N+]1(C)CCCCC1.[Br-].[Br-]` (configuration not stated) [Pancuronium.2Br], in that order: 100, 92, 93.9 (inactive) and 102 (inactive).
For `Cl.NCCc1ccc(S(=O)(=O)F)cc1` [4-(2-Aminoethyl)benzenesulfonyl fluoride hydrochloride], in that order: 100, 107, 93.2 (inactive) and 88.6 (inactive).
In the case of `COc1ccc2c(c1)=NC1=C(C)NCCC=21` [Harmaline], the cell number with HCC1569 [1] worked out at 99.3; in the assay with TDF [2], 103. The H1.0 immunofluorescence intensity with TDF [3] was 97.5 (inactive); in the assay on HCC1569 [4], 93.9 (inactive).
In the same order, the values of `CC(C)NP(=O)(NC(C)C)OP(=O)(NC(C)C)NC(C)C` [Tetraisopropyl pyrophosphoramide] are 99.2, 104, 94.9 (inactive) and 105 (inactive).
`C=CC12CN(C)C3C4COC(CC41)C1(C(=O)Nc4ccccc41)C32.Cl` (configuration not stated): the values for the cell number in the assay on HCC1569 [1] and in the assay with TDF [2] were 102 and 111, respectively. Further, the H1.0 immunofluorescence intensity is 101 (inactive) in the assay with TDF [3] and 94.5 (inactive) in the assay on HCC1569 [4].
In the same order, the values of `CN(C)C(=O)C(CCN1CCC(O)(c2ccc(Cl)cc2)CC1)(c1ccccc1)c1ccccc1.Cl` [Loperamide.HCl] are 102, 98.6, 97.6 (inactive) and 105 (inactive).
For the compound `CCNC(=O)C[C@@H]1N=C(c2ccc(Cl)cc2)c2cc(OC)ccc2-n2c(C)nnc21`, the results for the cell number in the assay with HCC1569 [1] and with TDF [2] were 86.4 and 71.9, respectively. Besides, the figures for the H1.0 immunofluorescence intensity in the assay on TDF [3] and with HCC1569 [4] were 141 (active) and 198 (active), respectively.
